Test results from PubChem BioAssay (Tox21).
Where “and” joins values, the source holds several entries; their conditions need not be identical. Identical values can stand only once. Records with an inconclusive call do not appear. Where a structure was tested more than once in an assay, its records may differ in their call. Calls of active or inactive are those of the source. Unless noted, calls follow the shape of the full dose curve.

Assays:
[1] = Nuclear factor erythroid 2-related factor 2/antioxidant responsive element (Nrf2/ARE) small molecule agonists: qHTS cell viability counter screen in human keratinocytes (AID 1919968; active = well fitted curve in the direction sought with a large enough effect in the repeat runs; an effect the other way counts as inactive or inconclusive; also: nearly all actives have a fitted effect of over 55% in size; also: potency is read from the fitted curve at half-maximal effect)
Summary of the method: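 Seed 1,500 KeratinoSens cells per well, then incubate 5 h at 37 C/5% CO2. Add compounds in DMSO and incubate 23 h. Add CellTiter-Fluor, wait 1 h and read fluorescence.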

[2] = Nuclear factor erythroid 2-related factor 2/antioxidant responsive element (Nrf2/ARE) small molecule agonists: luciferase reporter gene qHTS assay in human keratinocytes (AID 1919969); also: nearly all actives have a fitted effect of over 35% in size; also: potency is read from the fitted curve at half-maximal effect
[3] = target: Gonadotropin-releasing hormone receptor (Homo sapiens) (UniProt P30968); test: Human gonadotropin-releasing hormone receptor (GnRHR) small molecule agonists, calcium flux assay in GnRHR-HEK293 cells (AID 1920063); also: nearly all actives have a fitted effect of over 35% in size
Summary of the method: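 Cells: HEK293 stably expressing human GnRHR. Steps: overnight (18 h) culture, 1 h calcium dye loading at 37 C, compound addition, kinetic fluorescence read at 480/540 nm. Each compound tested at 15 concentrations in triplicate.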

[4] = target: KiSS-1 receptor (Homo sapiens) (UniProt Q969F8); test: Human kisspeptin (KISS1R) small molecule agonists, calcium flux assay in KISS1R-HEK293 cells (AID 1920064; active = well fitted curve in the direction sought with a large enough effect in the repeat runs; an effect the other way counts as inactive or inconclusive)
Summary of the method: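 Cells plated and incubated 18 h; dye added, 1 h at 37 C; compounds in DMSO pinned in; signal read at 480/540 nm every second for 3 min. Each compound tested at 15 concentrations in triplicate.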

[5] = p53 small molecule agonists, cell-based qHTS assay with rat liver microsomes (AID 1963578)
Summary of the method: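 Cells carrying a p53 response element–beta-lactamase reporter were plated and rested 5 h, then dosed with compound in DMSO plus rat liver microsomes and NADPH, each at 0.5 mg/mL final. After 16 h at 37 C, LiveBLAzer substrate was added for 2 h.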

[6] = p53 small molecule agonists, cell-based qHTS assay with human liver microsomes: qHTS cell viability counter screen (AID 1963579); also: nearly all actives have a fitted effect of over 45% in size; also: potency is read from the fitted curve at half-maximal effect
Summary of the method: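 Cytotoxicity counter screen: p53RE-bla, 4,000 cells/well; 5 h settle, 37 C/5% CO2; cpd + HLM 0.5 mg/mL + NADPH 0.5 mg/mL (final); 16 h, 37 C; CellTiter-Glo, 30 min RT, luminescence.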

[7] = p53 small molecule agonists, cell-based qHTS assay with rat liver microsomes: qHTS cell viability counter screen (AID 1963580); also: nearly all actives have a fitted effect of over 45% in size; also: potency is read from the fitted curve at half-maximal effect
Summary of the method: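 p53RE-bla HCT-116 cells (4,000/well) rested 5 h at 37 C, then given Tox21 compounds in DMSO with rat liver microsomes (0.5 mg/mL final) plus NADPH (0.5 mg/mL final) for 16 h at 37 C. Viability read by CellTiter-Glo luminescence after 30 min at room temperature.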

[8] = p53 small molecule agonists, cell-based qHTS assay: qHTS cell viability counter screen (AID 1963581); also: nearly all actives have a fitted effect of over 45% in size
Summary of the method: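 Cells: HCT-116 with p53 response element-driven beta-lactamase. Treatment: 16 h, 37 C, compounds in DMSO. Read: CellTiter-Glo luminescence after 30 min RT.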

[9] = p53 small molecule agonists, cell-based qHTS assay (AID 1963582; active = well fitted activation curve with a large enough effect in the signal ratio in the repeat runs, not every such curve was filed as active; the % refers to the signal ratio)
Summary of the method: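 Quantitative HTS in p53RE-bla cells: after a 5 h settling period, compounds delivered in DMSO were left on cells for 16 h at 37 C, and reporter induction was measured as fluorescence following 2 h substrate loading.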

[10] = target: 5-hydroxytryptamine receptor 2A (Homo sapiens) (UniProt P28223); test: 5-hydroxytryptamine receptor 2A (HTR2A) small molecule antagonists, cell-based qHTS assay (AID 1963586); also: nearly all actives have a fitted effect of over 45% in size; also: potency is read from the fitted curve at half-maximal effect
Summary of the method: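 Antagonist-mode intracellular calcium assay: DOI (4 nM) added after 5 min compound pre-incubation at room temperature to dye-loaded HTR2A-CHO cells. Fluorescence followed for 3 min, sampled every second.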

[11] = target: 5-hydroxytryptamine receptor 2A (Homo sapiens) (UniProt P28223); test: 5-hydroxytryptamine receptor 2A (HTR2A) small molecule agonists, cell-based qHTS assay (AID 1963587); also: nearly all actives have a fitted effect of over 30% in size
Summary of the method: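 HTR2A-CHO cells, plated 18 h at 37 C/5% CO2, dye-loaded 1 h at 37 C; compounds in DMSO added by pin tool (agonist mode). Intracellular calcium flux read as kinetic fluorescence on FDSS over 2 min at 1 s intervals.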

[12] = target: Muscarinic acetylcholine receptor M1 (Homo sapiens) (UniProt P11229); test: Cholinergic receptor muscarinic 1 (CHRM1) small molecule antagonists, cell-based qHTS assay (AID 1963588); also: nearly all actives have a fitted effect of over 40% in size
Summary of the method: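 CHRM1-CHO calcium-flux assay, antagonist mode. Cells were seeded 18 h, dye-loaded 1 h at 37 C and given compound for 5 min at RT, then acetylcholine was added at 50nM. FDSS fluorescence was read 3 min; 15 concentrations, three runs.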

[13] = target: Muscarinic acetylcholine receptor M1 (Homo sapiens) (UniProt P11229); test: Cholinergic receptor muscarinic 1 (CHRM1) small molecule agonists, cell-based qHTS assay (AID 1963589); also: nearly all actives have a fitted effect of over 35% in size
Summary of the method: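 Agonist-mode qHTS in CHO cells stably carrying human muscarinic M1. Intracellular calcium is tracked by fluorescence every second after compound transfer; each compound runs at 15 concentrations in three independent runs.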

[14] = cAMP Responsive Elements (CRE) small molecule agonists, cell-based qHTS assay (AID 1963590)
Summary of the method: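 Agonist mode qHTS in CRE-bla HEK 293T cells: compounds dosed from DMSO for 3 h at 37 C/5% CO2, followed by LiveBLAzer B/G FRET substrate for 2 h at room temperature.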

[15] = cAMP Responsive Elements (CRE) small molecule antagonists, cell-based qHTS assay (AID 1963591; active = well fitted inhibition curve with a large enough effect in the signal ratio in the repeat runs, not every such curve was filed as active; the % refers to the signal ratio; also: potency is read from the fitted curve at half-maximal effect)
Summary of the method: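 Antagonist mode: test compounds are co-incubated with the adenylyl cyclase activator NKH477 (0.25 uM final) on CRE-bla HEK293T cells for 3 h at 37 °C, followed by LiveBLAzer substrate loading.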

[16] = target: Beta-2 adrenergic receptor (Homo sapiens) (UniProt P07550); test: Adrenergic beta2 receptor (ADRB2) small molecule antagonists, cell-based qHTS assay (AID 1963592); also: series mostly up to about 92 µM; nearly all actives have a fitted effect of over 50% in size
Summary of the method: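 Cells (CHO, stable ADRB2 overexpression) incubated 18-20hr at 37C; compounds added from DMSO; agonist mix (1nM isoproterenol, 100uM IBMX, 25uM Ro-20-1724) added; 0.5hr RT; d2-cAMP and anti-cAMP-cryptate added; 1hr RT; 665/615 nm read.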

[17] = target: Beta-2 adrenergic receptor (Homo sapiens) (UniProt P07550); test: Adrenergic beta2 receptor (ADRB2) small molecule agonists, cell-based qHTS assay (AID 1963593);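 also: CHO cells stably overexpressing human ADRB2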
Summary of the method: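 CHO cells stably over-expressing ADRB2 were plated overnight at 37C, then dosed with compounds plus a stimulation mix containing 100uM IBMX and 25uM Ro-20-1724 for 0.5hr at room temperature. cAMP was measured by HTRF competition, 1hr.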

[18] = target: D(2) dopamine receptor (Homo sapiens) (UniProt P14416); test: Dopamine D2 receptor (DRD2) small molecule agonists, cell-based qHTS assay (AID 1963594); also: nearly all actives have a fitted effect of over 35% in size; also: potency is read from the fitted curve at half-maximal effect
Summary of the method: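 HEK293 cells stably expressing DRD2 were cultured 24 h at 37 C, then given Ro20-1724 (0.1 mM final) and compounds for 10 min at room temperature. NKH477 (200nM) was then added for 30 min. cAMP was read by HTRF.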

[19] = target: D(2) dopamine receptor (Homo sapiens) (UniProt P14416); test: Dopamine D2 receptor (DRD2) small molecule antagonists, cell-based qHTS assay (AID 1963595; active = well fitted inhibition curve with a large enough effect in the signal ratio in the repeat runs, with a control signal flat; the % refers to the signal ratio)
Summary of the method: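 Stable D2 receptor HEK293 line, 24 h after seeding. Compound preincubated 10 min, then quinpirole (12 nM) with forskolin analogue NKH477 (200 nM), 30 min, room temperature. Detection by time-resolved FRET of cAMP.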

[20] = G protein-coupled receptor (GPCR) small molecule agonists, calcium flux assay: HEK293 wild type cell line counter screen (AID 1920065); also: potency is read from the fitted curve at half-maximal effect
Summary of the method: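 Counter-screen of the Tox21 10K library for non-specific calcium release: dye-loaded cells received compounds in DMSO and were monitored by kinetic fluorescence (480/540 nm, 3 min). Fifteen concentrations, run in triplicate.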

Measured: Potency

Chain of Gonadotropin-releasing hormone receptor (Homo sapiens) (P30968 whole entry, looked up): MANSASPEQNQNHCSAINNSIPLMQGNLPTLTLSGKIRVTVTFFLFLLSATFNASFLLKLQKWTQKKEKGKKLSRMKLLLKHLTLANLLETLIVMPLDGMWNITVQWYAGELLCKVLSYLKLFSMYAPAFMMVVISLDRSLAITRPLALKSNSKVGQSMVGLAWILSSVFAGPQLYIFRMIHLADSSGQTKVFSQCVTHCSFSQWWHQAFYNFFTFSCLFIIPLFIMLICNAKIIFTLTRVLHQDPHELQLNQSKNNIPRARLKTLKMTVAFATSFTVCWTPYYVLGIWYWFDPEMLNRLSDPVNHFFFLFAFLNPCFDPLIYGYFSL
Chain of 5-hydroxytryptamine receptor 2A (Homo sapiens) (P28223 whole entry, looked up): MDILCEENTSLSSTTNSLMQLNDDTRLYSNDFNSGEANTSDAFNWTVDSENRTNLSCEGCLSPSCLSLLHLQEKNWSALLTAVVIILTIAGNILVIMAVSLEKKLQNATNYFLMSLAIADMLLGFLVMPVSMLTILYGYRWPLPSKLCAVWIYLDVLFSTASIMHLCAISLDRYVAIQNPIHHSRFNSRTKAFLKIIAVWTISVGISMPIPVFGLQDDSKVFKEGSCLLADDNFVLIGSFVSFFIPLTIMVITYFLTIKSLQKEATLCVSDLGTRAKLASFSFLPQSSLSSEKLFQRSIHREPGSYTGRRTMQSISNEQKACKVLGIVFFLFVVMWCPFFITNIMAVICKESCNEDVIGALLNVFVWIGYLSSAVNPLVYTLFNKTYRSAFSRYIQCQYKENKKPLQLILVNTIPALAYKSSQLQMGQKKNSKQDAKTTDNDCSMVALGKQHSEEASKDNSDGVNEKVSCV
Chain of KiSS-1 receptor (Homo sapiens) (Q969F8 whole entry, looked up): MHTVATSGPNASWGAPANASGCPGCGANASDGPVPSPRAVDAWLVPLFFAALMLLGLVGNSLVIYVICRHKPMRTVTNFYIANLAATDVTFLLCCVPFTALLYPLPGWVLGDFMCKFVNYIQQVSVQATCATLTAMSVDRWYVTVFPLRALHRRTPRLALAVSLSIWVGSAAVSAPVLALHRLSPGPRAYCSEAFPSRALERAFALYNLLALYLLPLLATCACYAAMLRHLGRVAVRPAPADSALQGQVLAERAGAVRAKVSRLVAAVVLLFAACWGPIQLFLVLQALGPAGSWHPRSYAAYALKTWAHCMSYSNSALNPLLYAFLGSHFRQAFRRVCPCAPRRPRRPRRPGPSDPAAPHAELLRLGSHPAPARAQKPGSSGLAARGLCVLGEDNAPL
Chain of Beta-2 adrenergic receptor (Homo sapiens) (P07550 whole entry, looked up): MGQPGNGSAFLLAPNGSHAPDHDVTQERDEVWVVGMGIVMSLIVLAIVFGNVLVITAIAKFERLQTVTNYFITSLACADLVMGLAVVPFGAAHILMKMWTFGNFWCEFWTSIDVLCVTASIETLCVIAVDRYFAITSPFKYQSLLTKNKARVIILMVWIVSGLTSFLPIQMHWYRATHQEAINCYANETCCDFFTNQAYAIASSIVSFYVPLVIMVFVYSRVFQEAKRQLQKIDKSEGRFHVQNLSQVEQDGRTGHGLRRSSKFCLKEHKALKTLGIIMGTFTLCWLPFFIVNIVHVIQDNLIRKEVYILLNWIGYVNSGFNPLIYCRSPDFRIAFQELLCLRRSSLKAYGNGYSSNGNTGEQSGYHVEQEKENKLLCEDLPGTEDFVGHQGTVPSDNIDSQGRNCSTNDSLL
Chain of Muscarinic acetylcholine receptor M1 (Homo sapiens) (P11229 whole entry, looked up): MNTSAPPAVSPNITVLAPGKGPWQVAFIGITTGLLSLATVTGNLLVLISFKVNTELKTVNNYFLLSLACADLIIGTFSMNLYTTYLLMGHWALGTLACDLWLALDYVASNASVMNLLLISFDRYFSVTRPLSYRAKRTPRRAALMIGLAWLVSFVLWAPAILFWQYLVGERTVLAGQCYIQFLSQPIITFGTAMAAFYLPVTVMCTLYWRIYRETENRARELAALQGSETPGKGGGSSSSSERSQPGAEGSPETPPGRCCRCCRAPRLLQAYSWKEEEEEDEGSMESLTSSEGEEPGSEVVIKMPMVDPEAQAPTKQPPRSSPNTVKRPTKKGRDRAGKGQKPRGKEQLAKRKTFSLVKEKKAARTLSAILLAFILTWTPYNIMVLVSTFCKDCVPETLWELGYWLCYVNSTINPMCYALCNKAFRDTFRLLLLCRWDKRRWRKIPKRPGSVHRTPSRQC
Chain of D(2) dopamine receptor (Homo sapiens) (P14416 whole entry, looked up): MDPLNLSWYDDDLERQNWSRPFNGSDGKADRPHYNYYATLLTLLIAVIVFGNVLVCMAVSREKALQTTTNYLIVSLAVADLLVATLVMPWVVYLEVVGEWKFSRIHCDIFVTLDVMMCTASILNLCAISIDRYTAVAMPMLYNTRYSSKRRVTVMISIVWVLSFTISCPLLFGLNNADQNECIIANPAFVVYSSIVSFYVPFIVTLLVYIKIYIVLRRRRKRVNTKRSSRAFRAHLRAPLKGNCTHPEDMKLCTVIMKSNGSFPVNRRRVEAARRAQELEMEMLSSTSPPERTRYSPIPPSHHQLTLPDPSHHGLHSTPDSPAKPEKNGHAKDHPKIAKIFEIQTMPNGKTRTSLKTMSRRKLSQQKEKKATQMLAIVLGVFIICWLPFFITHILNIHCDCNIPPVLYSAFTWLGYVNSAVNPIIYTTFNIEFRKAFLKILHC

CCCCCCCCOc1ccc(C(=O)c2ccccc2)c(O)c1
inactive: [1] | [2] | [3] | [4] | [5] | [6] | [7] | [8] | [9] | [10] | [11] | [12] | [13] | [14] | [15] | [16] | [17] | [18] | [19]

NNc1ccc(C(=O)O)cc1
active: [2] 22 µM and 30.9 µM
inactive: [1] | [3] | [4] | [5] | [6] | [7] | [8] | [9] | [10] | [11] | [12] | [13] | [14] | [15] | [18]

Oc1ccc(Cl)cc1Cc1cc(Cl)ccc1O
inactive: [3] | [4] | [20] | [10] | [11] | [12] | [18] | [19]
inactive and 33.5 µM (active): [2]
active: [1] 27.8 µM and 61.1 µM | [15] 49.4 µM
40.8 µM (active) and inactive: [6]
41.5 µM (active) and inactive: [7]

CC(C)OB(OC(C)C)OC(C)C
inactive: [1] | [2] | [3] | [4] | [5] | [6] | [7] | [8] | [9] | [10] | [11] | [12] | [13] | [14] | [15] | [16] | [17] | [18] | [19]

CC(C)CC(C)CC(O)CC(C)C (stereo not drawn)
1.8 nM (active) and inactive: [18]
inactive: [1] | [2] | [3] | [4] | [5] | [6] | [7] | [8] | [9] | [10] | [11] | [12] | [14] | [15] | [16] | [17] | [19]

COc1cc2c(c(OC)c1OC)-c1ccc(OC)c(=O)cc1[C@@H](NC(C)=O)CC2
active: [2] 152 nM and 217 nM and 188 nM
inactive: [1] | [3] | [4] | [20] | [15] | [16] | [17]

NC(N)=O
inactive: [1] | [2] | [3] | [4] | [20] | [7] | [8] | [10] | [11] | [12] | [13] | [14] | [15] | [16] | [17] | [18] | [19]

CCN(CC)C(=S)SSC(=S)N(CC)CC
inactive and 25.1 µM (active): [20]
inactive: [2] | [3] | [4] | [14] | [17] | [18] | [19]
active: [1] 96.9 nM and 99.2 nM and 29.8 µM | [15] 1.19 µM

O=C(OCCOCCOC(=O)c1ccccc1)c1ccccc1
inactive: [1] | [2] | [3] | [4] | [5] | [6] | [7] | [8] | [9] | [11] | [13] | [14] | [15] | [16] | [18]
inactive and 7.5 nM (active): [10]

CN1CCC[C@H]1c1cccnc1
inactive: [1] | [2] | [3] | [4] | [20] | [6] | [7] | [14] | [15] | [16] | [17] | [18] | [19]

O=C1O[C@H]([C@H](O)CO)C(O)=C1O
inactive: [1] | [2] | [3] | [4] | [5] | [6] | [7] | [8] | [9] | [14] | [15] | [18] | [19]

O=C(O)Cc1c[nH]c2ccccc12
inactive: [1] | [2] | [3] | [20] | [5] | [6] | [7] | [8] | [9] | [10] | [11] | [12] | [14] | [17] | [18] | [19]

Cc1ccc(C)c(O)c1C
inactive: [1] | [2] | [3] | [4] | [5] | [7] | [8] | [9] | [10] | [11] | [12] | [13] | [15] | [16] | [17] | [18] | [19]

C=C(C)C(=O)OCCC[Si](OC)(OC)OC
inactive: [1] | [2] | [3] | [20] | [5] | [6] | [7] | [8] | [9] | [10] | [11] | [12] | [13] | [14] | [15] | [16] | [18] | [19]
